Data on 36 molecules can be found in PubChem BioAssay (NCI).

SMILES strings stand for the structures. About 79,000 compounds went through this panel and 15% of them were active in at least one assay; those are over-represented in the sample as a whole. Values without a mark were called inactive. Calls of active or inactive are those of the source. Cut-off read from the data, not from the text of the source: active = growth inhibition above about 70%; inactive = the rest.

A short description of assay [1]: NCI Yeast Anticancer Drug Screen. Data for the rad50 strain (AID 155).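 Note: 0% = growth of vehicle-only cultures of the same strain.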 As to conditions: S. cerevisiae rad50 strain growth inhibition; at 50.0 µM; active compounds read high. Put shortly:
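DNA repair mutant yeast, compound exposure, growth read-out; inhibition is taken relative to vehicle.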

Assay [2] is described as follows: NCI Yeast Anticancer Drug Screen. Data for the mec2-1 strain (AID 157). As to conditions: S. cerevisiae mec2-1 strain, at 50.0 µM, active compounds read high. Put shortly: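 Growth inhibition is read against vehicle-treated controls after compound exposure of the mec2-1 yeast strain, which is defective in DNA damage repair or cell cycle control.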
Assay [3] in a line: NCI Yeast Anticancer Drug Screen. Data for the sgs1 mgt1 strain (AID 161).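 Note: 0% = growth of cultures given vehicle only.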 The note with it: S. cerevisiae sgs1 mgt1 strain, at 50.0 µM, active compounds read high. The method, boiled down:
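Percent growth inhibition was derived by comparing compound-exposed mutant yeast with vehicle-exposed cultures. The strain carries alterations in DNA damage repair.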

Assay [4] is described as follows: NCI Yeast Anticancer Drug Screen. Data for the cln2 rad14 strain (AID 165).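 Note: 0% = growth equal to vehicle treated cultures.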 As to conditions: S. cerevisiae cln2 rad14 strain, at 50.0 µM, active compounds read high. The method, boiled down:
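Growth inhibition, relative to vehicle-treated controls, is the read-out. The test organism is a yeast strain with defined genetic alterations, cln2 rad14.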

Assay [5] is described as follows: NCI Yeast Anticancer Drug Screen. Data for the bub3 strain (AID 167). As to conditions: S. cerevisiae bub3 mutant strain, at 50.0 µM, active compounds read high. Put shortly: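 In this screen, a yeast mutant lacking normal mitotic checkpoint function is challenged with compound. Relative growth versus vehicle gives the inhibition value.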
The nature of assay [6]: NCI Yeast Anticancer Drug Screen. Data for the mlh1 rad18 strain (AID 175). The note with it: S. cerevisiae mlh1 rad18 strain growth inhibition; at 50.0 µM; active compounds read high. The method, boiled down:
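Cells of a genetically altered yeast strain, deficient in DNA damage repair, were treated with compound. Their growth was then compared with that of vehicle-treated cultures to give inhibition.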

With `O=C(O)Cc1ccc2ccccc2c1`, the growth inhibition in assay [1] was 6.3%; in assay [2], 13.2%; in assay [3], 20.6%; in assay [4], 3.6%; in assay [5], 0.45%; in assay [6] it was 48%.

Take `Cc1nc(-c2ccccc2)cc2c1c(=O)oc1ccccc12`: the growth inhibition was -14.7% in assay [1]; -30.6% in assay [2]; 4% in assay [3]; 6.3% in assay [4]; -5.4% in assay [5]; -8.55% in assay [6].

Take `COc1cccc2cc(C(=O)Nc3ccccc3)c(=N)oc12`: the growth inhibition was 2.75% in assay [1]; 12.7% in assay [2]; -31% in assay [3]; 9.3% in assay [4]; -37.9% in assay [5]; -43% in assay [6].

Take `N#CC(c1ccccc1)C1CCN(Cc2ccccc2)CC1` (stereo unspecified): the growth inhibition was 45.8% in assay [1]; 20.8% in assay [2]; 48.1% in assay [3]; 47.8% in assay [4]; 45.8% in assay [5]; 33.1% in assay [6].

Regarding `O=S(=O)(O)C(c1ccccc1)C(O)c1ccccc1` (stereo unspecified), the growth inhibition in assay [1] is 0.95%; in assay [2], -8.95%; in assay [3], -14.4%; in assay [4], -25.2%; in assay [5], -20.9%; in assay [6], -0.25%.

With `c1ccc(COC(c2ccccc2)(c2ccccc2)c2ccccc2)cc1`, the growth inhibition in assay [1] was -0.45%; in assay [2], -2.2%; in assay [3], 10.4%; in assay [4], -8.55%; in assay [5] it was -0.85%; in assay [6], 27.9%.

For the molecule `COc1ccc(C2=C(N)c3c(Cl)cccc3C2=O)cc1`, the growth inhibition in assay [1] was 6.35%; in assay [2], 3.4%; in assay [3], 30.2%; in assay [4], 14.8%; in assay [5] it was 21.5%; in assay [6], -58.2%.

Take `CCCn1c(=O)n(C)c(=O)c2c1ncn2C`: the growth inhibition was -5.15% in assay [1]; -2.25% in assay [2]; 13.2% in assay [3]; -28.1% in assay [4]; 4.1% in assay [5]; 13.5% in assay [6].

On to `Nc1cc(F)cc(C(F)(F)F)c1F`, for which the growth inhibition is 13.5% in assay [1]; -32.3% in assay [2]; -4.3% in assay [3]; -12.2% in assay [4]; -5.35% in assay [5]; 18.6% in assay [6].

Take `O=C(CN1C(=O)c2ccccc2C1=O)C(O)CN1C(=O)c2ccccc2C1=O` (stereo unspecified): the growth inhibition was 2.5% in assay [1]; 0.6% in assay [2]; 2.05% in assay [3]; 27.9% in assay [4]; 11.4% in assay [5]; 14.6% in assay [6].

In the case of `COc1ccc(/C=C2/C(=O)N(C(=O)c3ccc(Cl)cc3)N=C2C)cc1OC`, the growth inhibition was -18.7% in assay [1]; -36.9% in assay [2]; -32.6% in assay [3]; -3.55% in assay [4]; -17.1% in assay [5]; -35.5% in assay [6].

For the molecule `CN(C)/C=C/c1ccnc2c1C(=O)c1ccccc1C2=O`, the growth inhibition in assay [1] is 83.7% (active); in assay [2], 90.5% (active); in assay [3], 73.3% (active); in assay [4], 67.8%; in assay [5], 75.5% (active); in assay [6] it was 92.7% (active).

For `CC(C)(O)CCC(C)(C)O`, the growth inhibition is 60.3% in assay [1]; -19.1% in assay [2]; 41.9% in assay [3]; -25.9% in assay [4]; 0.5% in assay [5]; 45.2% in assay [6].

For the molecule `C1CSCCSCCCSCCSCCCSCCSCCCSCCSC1`, the growth inhibition is 21.2% in assay [1]; 20.9% in assay [2]; 45.9% in assay [3]; 13.4% in assay [4]; 21.1% in assay [5]; 44.6% in assay [6].

For `CC(=O)NC(CCCc1ccccc1)C(=O)O` (stereo unspecified), the growth inhibition in assay [1] is 7.65%; in assay [2], 9%; in assay [3] it was -17.1%; in assay [4], -23.1%; in assay [5], 2.45%; in assay [6], -18.9%.

Regarding `CCOC1CN(C(=O)ON)N1C(=O)ON` (stereo unspecified), the growth inhibition in assay [1] is 4.8%; in assay [2], -12.6%; in assay [3], -10.4%; in assay [4] it was -33.2%; in assay [5], -22.4%; in assay [6], 4.85%.

As to `CCOC=C(C(=O)OCC)C(=O)OCC`, the growth inhibition in assay [1] was 22.1%; in assay [2], -7.45%; in assay [3], -6.5%; in assay [4], -1%; in assay [5] it was -10.6%; in assay [6], 15.6%.

In the case of `Cc1cc(=O)c2c(F)ccc(F)c2[nH]1`, the growth inhibition was 0% in assay [1]; 4.5% in assay [2]; 13.9% in assay [3]; -36.4% in assay [4]; -7.85% in assay [5]; 12.7% in assay [6].

With `CC(=O)Nc1ccc2c([N+](=O)[O-])cccc2c1-c1c(NC(C)=O)ccc2c([N+](=O)[O-])cccc12`, the growth inhibition in assay [1] was 44.2%; in assay [2] it was 10.8%; in assay [3], 35.4%; in assay [4], 10.8%; in assay [5], 5.55%; in assay [6], 30.4%.

In the case of `Cc1cc(C)c(NC(=O)c2c(Cl)c(Cl)c(Cl)c(Cl)c2C(=O)O)c(C)c1`, the growth inhibition in assay [1] was -4.9%; in assay [2], -4.45%; in assay [3] it was 0.05%; in assay [4] it was -51.3%; in assay [5], 5.5%; in assay [6] it was 0.3%.

As for `Cc1ccc(S(=O)(=O)N/N=C2/CCC(C(C)(C)C)CC2Br)cc1` (stereo unspecified), the growth inhibition was 3.9% in assay [1]; -2.4% in assay [2]; -6.35% in assay [3]; -2.9% in assay [4]; 17.4% in assay [5]; 2.1% in assay [6].

Turning to `COc1ccc2c(c1C)OC(C)C2=O` (stereo unspecified), the growth inhibition in assay [1] was 9.65%; in assay [2], 5.05%; in assay [3], -3.9%; in assay [4], -21.1%; in assay [5], -15.9%; in assay [6] it was 0.7%.

On to `C=CCOC1OC(CO)C(O)C(O)C1O` (stereo unspecified), for which the growth inhibition in assay [1] is 9.8%; in assay [2], 38%; in assay [3], 29.2%; in assay [4] it was 11.5%; in assay [5], 7.3%; in assay [6] it was 9.35%.

On to `N#CC1(c2ccc(Cl)cc2)CCC1`, for which the growth inhibition in assay [1] is 11.7%; in assay [2], 6.15%; in assay [3], 19.8%; in assay [4] it was 19.9%; in assay [5] it was 27.5%; in assay [6], 8.6%.

As for `CN(C)c1ccc(/C=N/NC(=O)c2cnc3ccccc3c2)cc1`, the growth inhibition in assay [1] is -7.05%; in assay [2], -4.95%; in assay [3], -11.3%; in assay [4], -0.4%; in assay [5] it was 8.1%; in assay [6] it was 17.4%.

In the case of `CC(C)(O)C(O)COc1c2c(cc3oc(=O)ccc13)OCO2` (stereo unspecified), the growth inhibition in assay [1] is 26.3%; in assay [2] it was 3.5%; in assay [3], 18.9%; in assay [4], -1.35%; in assay [5], 31.9%; in assay [6] it was 25.6%.

In the case of `COc1cc2c(cc1C/C=C/c1ccccc1)OCO2`, the growth inhibition is -11.4% in assay [1]; -15.9% in assay [2]; -0.9% in assay [3]; -9.5% in assay [4]; 17.1% in assay [5]; -6.4% in assay [6].

Regarding `COC(=O)N1C2c3ccccc3C(c3ccccc32)N1C(=O)OC`, the growth inhibition is 6% in assay [1]; 21.5% in assay [2]; 11.3% in assay [3]; -54.8% in assay [4]; 32.8% in assay [5]; 33.8% in assay [6].

Consider `COc1cccc(/C=C2\SC(=S)N(/C=C3\C(=O)Oc4ccccc4C3=O)C2=O)c1O`, for which the growth inhibition is 12.2% in assay [1]; 40.1% in assay [2]; 59% in assay [3]; 50.6% in assay [4]; 12.8% in assay [5]; 23.6% in assay [6].

As to `CCCCCC#CC(=O)OCC`, the growth inhibition in assay [1] is 0.6%; in assay [2], -0.9%; in assay [3] it was -6.25%; in assay [4], 10.1%; in assay [5] it was -11.9%; in assay [6], 15.8%.

Take `CCc1ccccc1NC(=O)NCC(C)C`: the growth inhibition is -7.65% in assay [1]; -20.3% in assay [2]; 5.85% in assay [3]; -3.8% in assay [4]; 2.7% in assay [5]; -4.35% in assay [6].

Take `COc1ccccc1C1OC(C)C(C)O1` (stereo unspecified): the growth inhibition is -16.1% in assay [1]; -10.7% in assay [2]; -7.35% in assay [3]; 5.5% in assay [4]; -25.9% in assay [5]; -16.3% in assay [6].

As to `CC1=NNC(=O)C1(C)C`, the growth inhibition was -16.4% in assay [1]; 0.7% in assay [2]; -20.6% in assay [3]; 26.1% in assay [4]; 3.3% in assay [5]; 4.55% in assay [6].

Consider `COc1ccc(-c2c3c(n(C4OC(COC(C)=O)C(OC(C)=O)C(OC(C)=O)C4OC(C)=O)c(=S)c2C#N)CCCC3)cc1` (stereo unspecified), for which the growth inhibition was -17.9% in assay [1]; -13.2% in assay [2]; 3.4% in assay [3]; 2.05% in assay [4]; -1.95% in assay [5]; -5% in assay [6].

`NC(=O)c1csc([C@@H](O)Cc2ccccc2)n1`: the growth inhibition was -2.25% in assay [1]; 3.5% in assay [2]; 7.5% in assay [3]; -7.7% in assay [4]; 8.35% in assay [5]; 7.95% in assay [6].

On to `O=c1oc2ccccc2c2c1Sc1ccccc1N2`, for which the growth inhibition in assay [1] was -0.95%; in assay [2] it was -22%; in assay [3] it was 17%; in assay [4], 12.8%; in assay [5] it was 2.05%; in assay [6], -9.1%.
